For 40 compounds, outcome and AC50 results are on record in PubChem BioAssay (EPA / NIEHS).

The structures appear in SMILES notation. Calls of active or inactive are those of the source. Rule for the calls: active = hit-call score of the fitted dose curve at least 0.9, where 1 is the maximum; inactive = score below 0.9.

Cellular tumor antigen p53 (Homo sapiens), sequence (P04637 whole entry, looked up): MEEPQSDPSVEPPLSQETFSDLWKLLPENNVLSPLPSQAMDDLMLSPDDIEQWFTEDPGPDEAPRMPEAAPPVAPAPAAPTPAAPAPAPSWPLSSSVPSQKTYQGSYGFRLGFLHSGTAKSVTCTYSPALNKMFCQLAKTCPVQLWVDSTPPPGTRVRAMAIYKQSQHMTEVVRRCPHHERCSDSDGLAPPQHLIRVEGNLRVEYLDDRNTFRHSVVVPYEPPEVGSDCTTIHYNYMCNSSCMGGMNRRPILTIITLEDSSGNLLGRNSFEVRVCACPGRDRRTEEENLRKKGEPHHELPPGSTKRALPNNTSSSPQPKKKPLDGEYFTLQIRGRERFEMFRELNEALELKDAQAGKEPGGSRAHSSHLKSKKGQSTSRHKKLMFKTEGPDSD

This experiment addresses Cellular tumor antigen p53 (Homo sapiens) (UniProt P04637). Description: ATG_p53_CIS: Attagene CIS-FACTORIAL HepG2 Assay for human p53 Transcription Factor (AID 2282994). The following applies: HepG2 p53 cis-element reporter, Attagene mRNA; actives raise or lower the signal. The method, then: ATG_CIS is a cell-based, multiplexed-readout assay that uses HepG2, a human liver cell line, with measurements taken at 24 hours after chemical dosing in a 24-well plate.ATG_p53_CIS is one of 52 assay component(s) measured or calculated from the ATG_CIS assay. It is designed to make measurements of mRNA induction, a form of inducible reporter, as detected with fluorescence intensity signals by Reverse transcription polymerase chain reaction (RT-PCR) and Capillary electrophoresis technology.Data from the assay component ATG_p53_CIS was analyzed into 1 assay endpoint. This assay endpoint, ATG_p53_CIS, was analyzed with bidirectional fitting relative to DMSO as the negative control and baseline of activity. Using a type of inducible reporter, measures of mRNA for gain or loss-of-signal activity can be used to understand the reporter gene at the transcription factor-level as they relate to the gene TP53. Furthermore, this assay endpoint can be referred to as a primary readout, because this assay has produced multiple assay endpoints where this one serves a reporter gene function. To generalize the intended target to other relatable targets, this assay endpoint is annotated to the dna binding intended target family, where the subfamily is tumor suppressor.
Human liver HepG2 cells are transiently transfected with multiple reporter transcription units (MRTUs) in 6-well plates using FuGene 6 reagent (Roche; 3 ml FuGene/1 mg DNA). The MRTU constructs are regulated by a cis-regulating element (promoter). […] A major difference between the CIS and TRANS system is that in CIS activities of endogenous TFs are measured, whereas the TRANS assay evaluates changes in activities of exogenous, chimeric NR-Gal4 proteins. […] At the end of 24 hour incubation, total RNA was isolated using TriZol reagent (Invitrogen). The isolated RNA is then reverse-transcribed using oligo(dT) primer and Mo-MLV reverse transcriptase (Invitrogen) with DNAse I (Ambion) treatment for 30 min. The one-tenth of the produced cDNA was amplified by PCR using Taq DNA polymerase (Invitrogen) and two reporter sequence-specific primers. The PCR products were fluorescently labeled by primer extension with 6-arboxyfluorescein (6-FAM) 5'-labeled reporter sequence-specific primer (2 min at 95 C, 20 s at 68 C and 10 min at 72 C) and these products were digested with 5U of HpaI (New England Biolabs) for 2h at 37 C. The fragments were purified using Qiaquick PCR columns (Qiagen), analyzed on an ABI 3130xL genetic analyzer (Applied Biosystems) with peak positions identified by using a set of X-rhodamine (ROX)-labeled MapMarker1000 molecular weight standards (BioVentures). The raw capillary electrophoresis data was processed using Attagraph software (Attagene).
For `CCCCCCCCCCCCCC(=O)O`, the compound was called inactive.
The same measure, in the same setting: under `CC1(C)[C@H](C(=O)OCc2cccc(Oc3ccccc3)c2)[C@@H]1C=C(Cl)Cl` stands “inactive”; under `Nc1cc([N+](=O)[O-])ccc1Cl`, “inactive”.
Turning to `CSc1nnc(C(C)(C)C)c(=O)[nH]1`, the result was inactive.
On to `CCCCN`, for which the compound was called inactive.
Same read-out and setting: as for `N#Cc1ccc(CC(=NNC(=O)Nc2ccc(OC(F)(F)F)cc2)c2cccc(C(F)(F)F)c2)cc1`, the entry is “inactive”; as for `CC(C)(C)NC(N)=O`, “inactive”; as for `CC(C)(C)C(=O)c1ccccc1`, “inactive”.
On the same count and under the same terms, under `O=C[C@@H](O)[C@H](O)[C@H](O)CO` stands “inactive”.
Still for that read-out and setting: as for `C=CC[N+](C)(C)CC=C`, the entry is “inactive”.
Turning to `COCCCOc1ccnc(CS(=O)c2nc3ccccc3[nH]2)c1C` (stereo not given), the result was inactive.
Same read-out and setting: under `CCCCCC(CO)CCC` (stereo not given) stands “inactive”.
The term AC50 denotes the midpoint of the concentration-response curve, whichever way the signal moves. On to `Cc1ccc(S)cc1`, for which the concentration at half-maximal activity (AC50) is 65.1 µM (active).
On to `C=C(C)C(=O)O`, for which the compound was classed as inactive.
Still for that read-out and setting: under `Cc1ccc2ccccc2n1` stands “inactive”; under `O=C(OCc1ccccc1)C(=O)OCc1ccccc1`, “inactive”; under `CCCCC(CC)COCCC#N` (stereo not given), “inactive”.
The same measure, in the same setting: as for `O=C(O)COCCN1CCN(C(c2ccccc2)c2ccc(Cl)cc2)CC1` (stereo not given), the entry is “inactive”; as for `CC1CCC(C(C)(C)O)CC1` (stereo not given), “inactive”; as for `CCc1ccc(C=O)cc1`, “inactive”.
For `C=CC(C)(O)CCC=C(C)CCC=C(C)C` (stereo not given), the outcome was inactive.
The same measure, in the same setting: under `CCC(C)(O)CCC=C(C)C` (stereo not given) stands “inactive”; under `CCCc1c(OCCCOc2ccc(OCC(=O)O)cc2)ccc(C(C)=O)c1O`, “inactive”; under `CO[Si](CCCn1c(=O)n(CCC[Si](OC)(OC)OC)c(=O)n(CCC[Si](OC)(OC)OC)c1=O)(OC)OC`, “inactive”.
On to `C[C@]12CC[C@H]3[C@@H](CCC4=CC(=O)CC[C@@]43C)[C@@H]1CC[C@@H]2C(=O)CO`, for which the AC50 was 42.5 µM (active).
With `CCCC(C)C=O` (stereo not given), the result was inactive.
Turning to `O=C(O)Cc1cccc2ccccc12`, the compound was called inactive.
Regarding `Cc1ccc(C=O)cc1`, the compound was classed as inactive.
As for `Nc1ccc(S(N)(=O)=O)cc1`, the outcome was inactive.
Same read-out and setting: as for `Cc1ccc(C=O)s1`, the entry is “inactive”.
Regarding `CC1=CCC2C(C1)C2(C)C` (stereo not given), the outcome was inactive.
Consider `CC(=O)OCc1ccc2c(c1)OCO2`, for which the result was inactive.
On the same count and under the same terms, as for `O=C(O)c1ccc(C(=O)O)cc1`, the entry is “inactive”; as for `OCCCCCO`, “inactive”; as for `COc1ccc(OC)c(OC)c1`, “inactive”.
As for `CCCCCCCCC`, the compound was called inactive.
Still for that read-out and setting: as for `C[C@H]1C[C@@H]2[C@H]([C@@H](O)C[C@@]3(C)[C@H]2CC[C@]3(O)C(=O)CO)[C@@]2(C)C=CC(=O)C=C12`, the entry is “inactive”; as for `CC1(C)C(=O)N(Br)C(=O)N1Cl`, “inactive”; as for `O=C1C(c2[nH]c3ccc(S(=O)(=O)O)cc3c2O)=Nc2ccc(S(=O)(=O)O)cc21`, “inactive”.
On to `C=CC(=O)OCCn1c(=O)n(CCOC(=O)C=C)c(=O)n(CCOC(=O)C=C)c1=O`, for which the AC50 is 24.3 µM (active).
